The record followed here is PubChem BioAssay (NCATS).

Experiment [1] has as its target Luciferin 4-monooxygenase (Photinus pyralis) (UniProt P08659). The experiment can be described thus: Biochemical firefly luciferase enzyme assay for NPC (AID 624030).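 Also: purified P. pyralis luciferase at 10 nM with luciferin and ATP substrate; 0% = DMSO and -100% = full luciferase inhibition by PTC124 control; nearly all actives have a fitted effect of over 70% in size.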 A digest of the protocol:
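Purified P. pyralis luciferase at 10 nM in 50 mM Tris Acetate (final), luminescence read within 5 minutes of enzyme addition to compounds. Activity normalised to PTC124 versus DMSO; concentration-response curves classed by r2, magnitude and activity.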

Experiment [2] can be described thus: qHTS Assay for Identification of Small Molecule Agonists for Hypoxia Response Element Signaling Pathway (AID 914; active = well fitted activation curve with a large enough effect in the signal ratio, with a control signal flat, not every such curve was filed as active; the % refers to the signal ratio; also: potency is read from the fitted curve at half-maximal effect; as to activation: % of control where 0% means no effect). The following applies: ME-180 (cervical carcinoma) HRE-bla reporter, beta-lactamase ratio, CoCl2, 17 h; activation: active compounds read high. A digest of the protocol:
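Positive modulation of EC50 CoCl2-induced hypoxia response element signaling is measured in ME-180 cells with a beta-lactamase reporter. Compounds are titrated, incubation runs 17 hours, and %Activity derives from the blue/green ratio.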

The test system of another experiment is AS120. The experiment can be described thus: qHTS profiling for inhibitors of Plasmodium falciparum proliferation (AID 504749).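 Also: 0% = DMSO vehicle and full inhibition = artemisinin control; nearly all actives have a fitted effect of over 60% in size.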 The following applies: P. falciparum in erythrocytes, SYBR Green DNA, 72 h; series mostly up to 28.7 µM. A digest of the protocol:
(§1)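 P. falciparum-infected erythrocytes (0.3% parasitemia, 2.5% hematocrit) incubated with compound 72 h at 37 C, 5% CO2. Parasite DNA detected by SYBR Green after lysis, overnight at room temperature; normalised to 0.29 uM artemisinin and DMSO.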

The next experiment has as its system ATS95. The experiment is described as above. Conditions: P. falciparum in erythrocytes, SYBR Green DNA, 72 h; series mostly up to 28.7 µM. A digest of the protocol: as §1
For the next experiment, the system named is CP185. Described as above. The following applies: P. falciparum in erythrocytes, SYBR Green DNA, 72 h; series mostly up to 28.7 µM. A digest of the protocol: as §1
Another experiment relates to CP191. The experiment is described as above. The following applies: P. falciparum in erythrocytes, SYBR Green DNA, 72 h; series mostly up to 28.7 µM. A digest of the protocol:
as §1

A further experiment relates to CP194. The description is as above. Conditions: P. falciparum in erythrocytes, SYBR Green DNA, 72 h; series mostly up to 28.7 µM. A digest of the protocol: as §1
In a further experiment the test system is CP201. Described as above. The following applies: P. falciparum in erythrocytes, SYBR Green DNA, 72 h; series mostly up to 28.7 µM. A digest of the protocol: as §1
In the next experiment the test system is CP203. The experiment is described as above. The following applies: P. falciparum in erythrocytes, SYBR Green DNA, 72 h; series mostly up to 28.7 µM. A digest of the protocol:
as §1

The next experiment concerns CP238. The experiment is described as above. The following applies: P. falciparum in erythrocytes, SYBR Green DNA, 72 h; series mostly up to 28.7 µM. A digest of the protocol:
as §1

Another experiment relates to CP247. The experiment is described as above. The following applies: P. falciparum in erythrocytes, SYBR Green DNA, 72 h; series mostly up to 28.7 µM. A digest of the protocol:
as §1

The next experiment has as its system CP265. Described as above. Conditions: P. falciparum in erythrocytes, SYBR Green DNA, 72 h; series mostly up to 28.7 µM. A digest of the protocol:
as §1

The test system of another experiment is CP266. The description is as above. Conditions: P. falciparum in erythrocytes, SYBR Green DNA, 72 h; series mostly up to 28.7 µM. A digest of the protocol:
as §1

A further experiment has as its system CP269. The description is as above. The following applies: P. falciparum in erythrocytes, SYBR Green DNA, 72 h; series mostly up to 28.7 µM. A digest of the protocol: as §1
Another experiment has as its system CP305. The experiment is described as above. Conditions: P. falciparum in erythrocytes, SYBR Green DNA, 72 h; series mostly up to 28.7 µM. A digest of the protocol: as §1
In another experiment the test system is DFO2036. Described as above. Conditions: P. falciparum in erythrocytes, SYBR Green DNA, 72 h; series mostly up to 28.7 µM. A digest of the protocol:
as §1

Another experiment has as its system DIV30. The description is as above. The following applies: P. falciparum in erythrocytes, SYBR Green DNA, 72 h; series mostly up to 28.7 µM. A digest of the protocol: as §1
For a further experiment, the system named is P94_40. The description is as above. The following applies: P. falciparum in erythrocytes, SYBR Green DNA, 72 h; series mostly up to 28.7 µM. A digest of the protocol:
as §1

The subject of the next experiment is PAD. Described as above. The following applies: P. falciparum in erythrocytes, SYBR Green DNA, 72 h; series mostly up to 28.7 µM. A digest of the protocol: as §1
A further experiment has as its system PC26. The description is as above. The following applies: P. falciparum in erythrocytes, SYBR Green DNA, 72 h; series mostly up to 28.7 µM. A digest of the protocol: as §1

Inconclusive results are not listed. Values without a mark were called inactive. Active and inactive are the calls of the source. Unless noted, calls follow the shape of the dose curve; as a rule, active = well fitted inhibition curve with a large enough effect; inconclusive = small, poorly fitted or top-dose-only effect; inactive = flat fitted curve, though single readings scatter.

Sequence of Luciferin 4-monooxygenase (Photinus pyralis) (P08659 whole entry, looked up): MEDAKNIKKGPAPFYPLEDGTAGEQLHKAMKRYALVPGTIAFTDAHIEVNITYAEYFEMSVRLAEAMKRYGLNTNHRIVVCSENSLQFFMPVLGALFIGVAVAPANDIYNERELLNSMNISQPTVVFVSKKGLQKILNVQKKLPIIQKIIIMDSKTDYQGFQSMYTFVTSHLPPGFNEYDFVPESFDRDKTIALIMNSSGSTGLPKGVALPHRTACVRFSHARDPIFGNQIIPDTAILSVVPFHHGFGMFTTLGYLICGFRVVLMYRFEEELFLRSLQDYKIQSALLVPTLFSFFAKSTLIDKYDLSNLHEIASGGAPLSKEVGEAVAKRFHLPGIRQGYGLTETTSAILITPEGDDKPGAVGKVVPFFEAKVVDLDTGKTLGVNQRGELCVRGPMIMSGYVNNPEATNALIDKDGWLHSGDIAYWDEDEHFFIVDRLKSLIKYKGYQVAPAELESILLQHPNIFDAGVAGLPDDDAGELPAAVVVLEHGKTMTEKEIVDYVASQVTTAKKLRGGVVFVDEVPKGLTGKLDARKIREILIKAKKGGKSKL

Turning to `C=C(NC(=O)C(=C)NC(=O)c1csc(C2=N[C@@H]3c4csc(n4)[C@@H]4NC(=O)c5csc(n5)[C@@H]([C@](C)(O)[C@H](C)O)NC(=O)[C@@H]5CSC(=N5)/C(=C/C)NC(=O)[C@@H]([C@H](C)O)NC(=O)c5csc(n5)[C@]3(CC2)NC(=O)[C@@H](C)NC(=O)C(=C)NC(=O)[C@@H](C)NC(=O)[C@@H]([C@@H](C)CC)N[C@H]2C=Cc3c([C@H](C)O)cc(nc3[C@@H]2O)C(=O)O[C@H]4C)n1)C(N)=O`, in experiment [1], the result was inactive.
For `OC[C@@H]1O[C@@H](n2cnc3c(NC4CCCCC4)ncnc32)[C@@H](O)[C@H]1O`, in experiment [2], the activation is -22.9%.
Turning to `CCNc1ncc2nc(-c3ccccc3)c(=O)n(C3CC3)c2n1`, in experiment [2], the Potency was 2.51 µM (active).
Still for that read-out and setting: the figure for `CN1CCN(c2ncc3nc(-c4cccs4)c(=O)n(C[C@H]4CCCO4)c3n2)CC1` is 3.16 µM (active).
For `C[C@@H]1C[C@H]2[C@H]3C[C@@H](F)C4=CC(=O)C=C[C@]4(C)[C@@]3(Cl)[C@@H](O)C[C@@]2(C)[C@@H]1C(=O)COC(=O)C(C)(C)C`, the compound was called inactive in experiment [1]. Besides, the Potency result in the experiment with AS120, in the experiment with ATS95, with CP185, with CP191, with CP194 and with CP201 was “inactive” in each case. Moreover, the Potency result in the experiment on CP203, in the experiment on CP238, in the experiment on CP247, with CP265, with CP266 and in the experiment with CP269 was “inactive” throughout. Further, the Potency entry in the experiment with CP305, in the experiment with DFO2036, in the experiment with DIV30, in the experiment on P94_40, with PAD and in the experiment on PC26 was “inactive” throughout.
`C(=C/c1ccccc1)/CN1CCN(C(c2ccccc2)c2ccccc2)CC1`: in [1], the compound was called inactive. Moreover, the Potency result in the experiment with AS120, with ATS95, in the experiment with CP185, with CP191, with CP194 and with CP201 was “inactive” throughout. The Potency result in the experiment with CP203, in the experiment with CP238, with CP247, with CP265, with CP266 and in the experiment with CP269 was “inactive” in each case. The Potency entry with CP305, in the experiment with DFO2036, in the experiment on DIV30, with P94_40, in the experiment on PAD and with PC26 was “inactive” in each case.
Turning to `Cc1c(C(=O)O)c(O)cc2c1C(=O)c1c(O)c([C@H]3O[C@H](CO)[C@@H](O)[C@H](O)[C@H]3O)c(O)c(O)c1C2=O`, the Potency entry with AS120, in the experiment on ATS95, in the experiment on CP185, in the experiment with CP191, in the experiment on CP194 and in the experiment with CP201 was “inactive” each time. The Potency result with CP203, in the experiment with CP238, in the experiment on CP247, in the experiment on CP265, in the experiment with CP266 and with CP269 was “inactive” in each case. In addition, the Potency entry with CP305, in the experiment with DFO2036, with DIV30, in the experiment with P94_40, in the experiment with PAD and with PC26 was “inactive” each time.
